Consider six molecules from PubChem BioAssay.

Records with an inconclusive call do not appear. The source made the active and inactive calls.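 How the source made its calls, unless noted: active means efflux inhibition above 0.42, the validation set average plus 4 SD; inconclusive means no clear call, values can overlap the other calls; inactive means the rest.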

A short description of assay [1]: rapamycin-like changes in RPL19A-GFP expression – cell-based, S. cerevisiae, multiplex flow cytometry, primary screen (AID 1862; in the data active means percent of DMSO control GFP below about 86%;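 further: lower values mimic rapamycin by blocking the RPL19A rise seen in DMSO cells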). The settings on record: S. cerevisiae RPL19A-GFP strain, flow cytometry fluorescence, 3 h; at 10 µM; stronger effect = lower value. On the technique in general: Flow cytometry measures light scatter and fluorescence of single cells or particles in a stream.

The nature of assay [2]: TOR pathway GLN3 branch reporter MEP2-GFP changes – S. cerevisiae, multiplex flow cytometry, primary screen (AID 1867;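 active means GFP response, as percent of the DMSO control, above the screen-wide mean plus 3 SD, about 139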;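 further: median GFP channel fluorescence of barcode-gated MEP2-GFP cells measured by flow cytometry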). The settings on record: S. cerevisiae MEP2-GFP strain, 3 h, at 10 µM, stronger effect = higher value, 100% means same as DMSO wells.
Assay [3] can be described thus: TOR pathway RTG branch CIT2 reporter changes – S. cerevisiae, GFP fusion, multiplex flow cytometry, primary screen (AID 1870;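 active means percent response above a set limit, the screen-wide mean plus 3 SD, cut at about 130% in these data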;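 further: barcoded CIT2-GFP strain pooled with four other GFP strains with rapamycin as positive control; median GFP fluorescence per well over plate mean of DMSO wells so 100% = DMSO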). To be noted: S. cerevisiae CIT2-GFP expression, 3 h, at 10 µM, stronger effect = higher value.
Assay [4] can be described thus: TOR pathway LAP4-GFP level changes – S. cerevisiae, multiplex flow cytometry, primary screen (AID 1873;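 active means GFP signal, as percent of the solvent control, above the screen mean plus 3 SD, about 149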). To be noted: S. cerevisiae LAP4-GFP expression, 3 h, at 10 µM, stronger effect = higher value.
The nature of assay [5]: yeast AGP1-GFP level changes, GLN3 branch – cell-based, multiplex flow cytometry, S. cerevisiae, primary screen (AID 1887;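 active means GFP signal above the screen-wide mean plus 3 SD, that is over about 124.5% of the solvent control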;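 further: AGP1-GFP fusion strain of S. cerevisiae within a five-strain barcoded multiplex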). To be noted: 3 h, at 10 µM, stronger effect = higher value.
The nature of assay [6]: reduced mouse 2C T cell binding to pMHC/ICAM-1 vesicles – MLPCN validation set, flow cytometry, LFA-1/ICAM-1 modulator project, pilot screen (AID 2523;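 active means response below a set limit, under 55% cells CD8-positive and vesicle-bound, and CD8 cells' 90th-percentile brightness under 279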;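 on vesicle binding response: mean PE anti-B7-1 fluorescence of CD8+ cells relative to row control; 100% = QL9-loaded vesicles with DMSO vehicle in the same plate row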). The settings on record: 2C mouse CD8+ T cells, at 7 µM, stronger effect = lower value; double positive events: measured here: CD8+/vesicle+ event percentage.
Assay [7] concerns the target Integrin beta-1 (Homo sapiens) + Integrin alpha-4 (Homo sapiens) (UniProt P13612+P05556). The experiment in a line: alpha4beta1 integrin LIBS antibody binding reduction – U937 cells, HUTS-21 mAb, flow cytometry, validation set, VLA-4 allosteric modulator project, pilot screen (AID 2674;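 active means inhibition above 50%, about 3 SD of the validation set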;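 further: antibody binding induced by the VLA-4 ligand LDV present at three times its Kd; 0% = LDV ligand with antibody and no compound and 100% = antibody without LDV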). The settings on record: HUTS-21 LIBS mAb binding, at 6.7 µM, stronger effect = higher value, binding induced by LDV ligand.

Assay [8] can be described thus: calorie-restriction mimetic ROS inhibitors, yeast – validation compound set, pilot screen (AID 2706;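 active means superoxide response below 65% of plate, a cut near 3 SD across the whole screen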;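 further: yeast exposed to compound for one week at 30 degrees C before staining; 100% = mean of all compound wells on the same plate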). The settings on record: S. cerevisiae aging, superoxide DHE fluorescence; at 10 µM, stronger effect = lower value.
In assay [9] the target is Beta-adrenergic receptor kinase 1 (Homo sapiens) (UniProt P25098). The experiment in a line: GRK2 binders displacing RNA aptamer, biochemical, validation, human GRK2, bead flow cytometry (AID 488806;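 active means aptamer binding inhibition above 30%, about 3 SD of noise from non-fluorescent compounds; inactive means inhibition at or below 30%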). The settings on record: bead-bound GRK2, FAM-aptamer displacement, at 10 µM, stronger effect = higher value.
The target of assay [10] is AP-2 complex subunit beta (Homo sapiens) (UniProt P63010). The assay is described as follows: beta-arrestin/AP2 interaction blockers – biochemical, validation set, GST-AP2 beads, flow cytometry, pilot screen (AID 504541;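 active means inhibition above 54%, about 3 SD of non-fluorescent compounds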;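 further: AP2 carries R879A mutation and is captured from E. coli lysate; bead-bound FITC arrestin peptide fluorescence measuring arrestin peptide binding to AP2; 0% = DMSO wells and 100% = excess unlabeled arrestin peptide control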). The settings on record: FITC arrestin peptide, at 10 µM, stronger effect = higher value, AP2 beta2 appendage fragment, R879A mutant.
The nature of assay [11]: cytosolic pH regulators acting via V-ATPase – S. cerevisiae, pHLuorin, HTS validation (AID 504600; in the data active means response above about 15%;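 further: plate controls were DMSO for no effect and reference compound for full effect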). To be noted: V-ATPase proton transport, at 10 µM, stronger effect = higher value.
Assay [12] relates to anti-desmoglein-3 scFv antibody binding to human DSG3. The assay is described as follows: blockers of pathogenic pemphigus antibody–desmoglein-3 binding – biochemical, validation compound set, bead-based, flow cytometry, pilot screen (AID 588368;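 active means binding below the plate cutoff, the plate median minus 3 SD, with a reading above zero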;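 further: signal is the median channel fluorescence of bead-bound GFP antibody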). To be noted: Protein G beads, DSG3-Fc, scFv-GFP binding, at 10 µM, stronger effect = lower value.
Assay [13] in a line: Nile Red efflux blockade in pump-expressing yeast – validation compound set, multiplex, phenotypic, pilot screen (AID 588506).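 Further: Nile Red retained in cells so higher fluorescence means more efflux inhibition; 0 = negative control wells and 1 = enniatin B 25 µM full block.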 The settings on record: S. cerevisiae pump-expressing triplex, Nile Red efflux flow cytometry; at 10 µM; stronger effect = higher value; the pumps come from Candida albicans.
The target in assay [14] is ATP-binding cassette sub-family B member 6 (Homo sapiens) (UniProt Q9NP58). The experiment in a line: blockers of ABCB6-driven porphyrin uptake – K562-ABCB6 cells, flow cytometry, validation set, pilot screen (AID 588550;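 active means inhibition above the screen-wide mean plus 3 SD, about 51%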;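 further: 0% = DMSO wells and 100% = benzethonium chloride 70 µM positive control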). The settings on record: K562-ABCB6 porphyrin accumulation, 1 h, at 10 µM, stronger effect = higher value.
Assay [15] can be described thus: AML differentiation inducers, ER-HoxA9 marrow cells – cell-based, GFP/MAC1 double positive, flow cytometry, validation set, primary screen (AID 588685;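 active means differentiation response of at least 50%, scaled between solvent and reference control, from cells with both markers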;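 further: compound exposure lasts four days before antibody staining and flow analysis; 0% = DMSO wells and 100% = 5 µM fulvestrant positive control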). To be noted: stronger effect = higher value, normalized: vehicle 0, fulvestrant 100.

Chain of Beta-adrenergic receptor kinase 1 (Homo sapiens) (P25098 whole entry, looked up): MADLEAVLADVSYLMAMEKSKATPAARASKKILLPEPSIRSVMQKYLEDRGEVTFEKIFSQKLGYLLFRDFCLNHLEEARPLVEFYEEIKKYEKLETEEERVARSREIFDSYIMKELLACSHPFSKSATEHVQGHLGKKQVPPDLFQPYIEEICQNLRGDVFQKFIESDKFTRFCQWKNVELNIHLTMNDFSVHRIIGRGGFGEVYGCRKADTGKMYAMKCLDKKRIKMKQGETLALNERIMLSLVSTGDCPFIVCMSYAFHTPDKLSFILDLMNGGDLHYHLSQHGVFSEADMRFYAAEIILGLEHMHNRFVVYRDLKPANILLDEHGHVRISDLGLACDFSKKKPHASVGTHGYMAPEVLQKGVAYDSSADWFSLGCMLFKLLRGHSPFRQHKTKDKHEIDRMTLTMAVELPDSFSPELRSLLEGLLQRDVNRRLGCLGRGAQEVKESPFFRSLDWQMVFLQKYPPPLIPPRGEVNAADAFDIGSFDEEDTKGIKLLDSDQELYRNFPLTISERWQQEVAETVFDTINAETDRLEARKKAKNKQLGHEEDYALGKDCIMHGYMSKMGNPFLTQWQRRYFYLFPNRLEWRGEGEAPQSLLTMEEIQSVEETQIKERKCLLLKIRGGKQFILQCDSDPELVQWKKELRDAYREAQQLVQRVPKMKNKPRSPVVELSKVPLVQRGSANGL
Chain of ATP-binding cassette sub-family B member 6 (Homo sapiens) (Q9NP58 whole entry, looked up): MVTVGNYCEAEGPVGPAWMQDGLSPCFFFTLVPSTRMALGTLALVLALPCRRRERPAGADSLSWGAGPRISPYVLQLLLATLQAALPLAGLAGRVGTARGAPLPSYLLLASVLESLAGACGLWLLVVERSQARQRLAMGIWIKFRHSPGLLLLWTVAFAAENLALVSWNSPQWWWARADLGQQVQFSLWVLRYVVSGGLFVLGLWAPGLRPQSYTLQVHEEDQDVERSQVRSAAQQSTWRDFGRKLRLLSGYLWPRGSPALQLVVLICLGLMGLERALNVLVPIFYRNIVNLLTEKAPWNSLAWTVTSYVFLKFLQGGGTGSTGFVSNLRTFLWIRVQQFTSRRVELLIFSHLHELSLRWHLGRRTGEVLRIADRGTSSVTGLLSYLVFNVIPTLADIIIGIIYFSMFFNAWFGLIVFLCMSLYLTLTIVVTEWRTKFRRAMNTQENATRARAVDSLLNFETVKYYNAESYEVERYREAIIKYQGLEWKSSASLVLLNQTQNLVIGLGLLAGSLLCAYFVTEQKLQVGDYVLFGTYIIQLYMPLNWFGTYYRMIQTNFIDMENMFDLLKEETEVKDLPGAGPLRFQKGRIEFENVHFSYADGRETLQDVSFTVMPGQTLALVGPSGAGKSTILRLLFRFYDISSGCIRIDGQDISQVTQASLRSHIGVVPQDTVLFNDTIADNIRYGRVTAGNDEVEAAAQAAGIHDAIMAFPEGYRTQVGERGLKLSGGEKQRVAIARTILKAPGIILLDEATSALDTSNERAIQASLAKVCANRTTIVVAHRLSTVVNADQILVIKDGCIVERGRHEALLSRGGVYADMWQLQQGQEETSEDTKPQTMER
Chain of AP-2 complex subunit beta (Homo sapiens) (P63010 whole entry, looked up, the tested form may be a part, one chain of several): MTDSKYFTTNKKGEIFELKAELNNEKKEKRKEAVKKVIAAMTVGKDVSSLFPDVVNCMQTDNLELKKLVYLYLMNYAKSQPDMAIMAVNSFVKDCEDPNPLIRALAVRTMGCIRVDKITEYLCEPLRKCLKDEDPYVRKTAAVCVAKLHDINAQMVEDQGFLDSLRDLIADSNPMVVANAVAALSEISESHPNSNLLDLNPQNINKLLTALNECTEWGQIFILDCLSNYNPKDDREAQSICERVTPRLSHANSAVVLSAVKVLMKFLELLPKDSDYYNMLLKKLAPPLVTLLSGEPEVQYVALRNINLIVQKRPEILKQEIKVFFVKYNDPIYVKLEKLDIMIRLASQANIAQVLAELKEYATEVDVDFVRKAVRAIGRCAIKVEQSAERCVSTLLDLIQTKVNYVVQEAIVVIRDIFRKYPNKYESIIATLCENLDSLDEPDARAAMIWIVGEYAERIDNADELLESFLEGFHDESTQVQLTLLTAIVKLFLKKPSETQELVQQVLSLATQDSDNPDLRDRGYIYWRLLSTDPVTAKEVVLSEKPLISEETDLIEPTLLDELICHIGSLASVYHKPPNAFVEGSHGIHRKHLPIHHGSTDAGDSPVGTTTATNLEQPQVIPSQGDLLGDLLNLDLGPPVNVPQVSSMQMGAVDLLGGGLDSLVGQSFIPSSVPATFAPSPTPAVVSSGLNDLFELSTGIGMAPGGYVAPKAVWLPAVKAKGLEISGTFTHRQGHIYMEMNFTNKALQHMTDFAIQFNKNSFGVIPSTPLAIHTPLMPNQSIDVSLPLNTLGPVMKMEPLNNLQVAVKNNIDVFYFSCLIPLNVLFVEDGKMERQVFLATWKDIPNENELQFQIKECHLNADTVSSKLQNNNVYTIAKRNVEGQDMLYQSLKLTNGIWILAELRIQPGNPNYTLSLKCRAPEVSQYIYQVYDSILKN
Chain of Integrin beta-1 (Homo sapiens) + Integrin alpha-4 (Homo sapiens) (P05556 whole entry, looked up): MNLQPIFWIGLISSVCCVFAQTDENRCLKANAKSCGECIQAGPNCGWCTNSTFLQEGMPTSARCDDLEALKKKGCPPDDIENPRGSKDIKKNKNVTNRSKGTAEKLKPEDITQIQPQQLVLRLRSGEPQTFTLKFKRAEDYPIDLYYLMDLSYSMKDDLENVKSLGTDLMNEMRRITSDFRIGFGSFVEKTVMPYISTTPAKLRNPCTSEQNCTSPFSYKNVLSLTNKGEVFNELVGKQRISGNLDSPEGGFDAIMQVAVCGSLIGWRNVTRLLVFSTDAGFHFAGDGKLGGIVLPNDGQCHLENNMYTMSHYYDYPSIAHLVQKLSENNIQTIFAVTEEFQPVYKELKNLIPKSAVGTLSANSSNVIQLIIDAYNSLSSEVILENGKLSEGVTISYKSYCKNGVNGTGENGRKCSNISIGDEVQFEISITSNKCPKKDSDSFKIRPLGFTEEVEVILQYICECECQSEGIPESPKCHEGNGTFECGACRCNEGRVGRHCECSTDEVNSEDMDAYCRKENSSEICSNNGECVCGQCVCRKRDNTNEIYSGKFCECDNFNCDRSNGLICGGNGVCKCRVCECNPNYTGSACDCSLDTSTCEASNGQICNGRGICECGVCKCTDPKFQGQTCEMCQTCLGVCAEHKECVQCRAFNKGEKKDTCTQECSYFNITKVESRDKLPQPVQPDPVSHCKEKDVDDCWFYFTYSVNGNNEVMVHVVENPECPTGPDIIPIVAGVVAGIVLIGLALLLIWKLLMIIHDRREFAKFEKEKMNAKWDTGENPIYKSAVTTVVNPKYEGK
Chain of Integrin beta-1 (Homo sapiens) + Integrin alpha-4 (Homo sapiens) (P13612 whole entry, looked up): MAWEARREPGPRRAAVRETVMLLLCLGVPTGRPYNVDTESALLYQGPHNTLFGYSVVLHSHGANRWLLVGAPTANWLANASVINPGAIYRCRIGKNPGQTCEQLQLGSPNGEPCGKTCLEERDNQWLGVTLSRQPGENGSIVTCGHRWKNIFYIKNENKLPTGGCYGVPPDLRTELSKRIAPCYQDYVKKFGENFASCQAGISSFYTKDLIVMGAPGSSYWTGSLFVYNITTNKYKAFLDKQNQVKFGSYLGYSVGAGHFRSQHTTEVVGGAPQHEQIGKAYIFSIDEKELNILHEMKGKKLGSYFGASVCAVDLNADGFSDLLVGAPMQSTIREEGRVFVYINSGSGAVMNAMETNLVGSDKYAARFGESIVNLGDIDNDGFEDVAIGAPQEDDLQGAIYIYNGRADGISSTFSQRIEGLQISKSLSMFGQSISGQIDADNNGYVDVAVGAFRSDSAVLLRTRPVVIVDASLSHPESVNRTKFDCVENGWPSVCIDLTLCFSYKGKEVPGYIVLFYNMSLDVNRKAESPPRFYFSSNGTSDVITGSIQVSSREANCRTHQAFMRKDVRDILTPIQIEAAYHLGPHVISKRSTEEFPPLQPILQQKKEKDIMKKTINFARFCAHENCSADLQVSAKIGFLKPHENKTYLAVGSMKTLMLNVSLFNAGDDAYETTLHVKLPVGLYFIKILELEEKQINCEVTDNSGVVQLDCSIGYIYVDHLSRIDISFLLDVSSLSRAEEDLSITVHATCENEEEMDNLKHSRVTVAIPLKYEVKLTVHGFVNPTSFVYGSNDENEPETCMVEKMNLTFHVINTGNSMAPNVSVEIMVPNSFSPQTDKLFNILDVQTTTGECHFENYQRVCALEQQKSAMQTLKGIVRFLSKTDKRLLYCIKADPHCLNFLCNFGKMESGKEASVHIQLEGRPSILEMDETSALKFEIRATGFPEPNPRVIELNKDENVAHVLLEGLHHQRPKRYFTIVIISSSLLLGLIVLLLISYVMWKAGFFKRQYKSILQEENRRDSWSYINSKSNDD

As to `COc1cc2c(cc1OC)C(c1cc3ccccc3oc1=O)=NC(C)(C)C2`, the percent of DMSO control GFP in assay [1] is 101% (inactive). The GFP response vs DMSO was 103% (inactive) in [2] and 96.4% (inactive) in [4]. For the same molecule, the percent response of DMSO control in assay [3] is 107% (inactive). Also, in assay [5], the GFP response, % of DMSO is 100% (inactive). In addition, the double positive events in assay [6] is 46.8%. Besides, in [6], the vesicle binding response is 137% (inactive). Also, the values for the inhibition in assay [7], in [10] and in assay [14] were 10.9% (inactive), -0.33% (inactive) and 10% (inactive), respectively. The superoxide response (% of plate) in assay [8] was 117% (inactive). The aptamer binding inhibition in assay [9] was 3% (inactive). The response in [11] is 2.07% (inactive). Moreover, the binding (% of control) in assay [12] is 98.7% (inactive). For the same molecule, the efflux inhibition (fraction of control) in assay [13] was 0.1 (inactive). In [15], the differentiation response is -13.1% (inactive).
Turning to `Cc1oc2cc(O)ccc2c(=O)c1Oc1ccccc1Br`, the percent of DMSO control GFP in assay [1] is 96.9% (inactive). Moreover, the figures for the GFP response vs DMSO in [2] and in [4] were 108% (inactive) and 102% (inactive), respectively. Further, the percent response of DMSO control in [3] is 93% (inactive). Besides, in assay [5], the GFP response, % of DMSO was 98.1% (inactive). In assay [6], this molecule yielded a double positive events of 54.8%. In assay [6], the vesicle binding response is 172% (inactive). The inhibition (commonly the relative decrease from the control value, in per cent) in assay [7] was -12.4% (inactive); in assay [10], 4.89% (inactive); in [14], 9% (inactive). In addition, the superoxide response (% of plate) in assay [8] is 101% (inactive). For the same molecule, in assay [9], the aptamer binding inhibition is 6% (inactive). Also, in assay [11], the response is 1.47% (inactive). In assay [12], the binding (% of control) is 102% (inactive). The efflux inhibition (fraction of control) in assay [13] is -0.31 (inactive). In [15], the differentiation response is -13.1% (inactive).
With `CN(CCCN1CCOCC1)Cc1cn(C)nc1-c1ccccc1F`, the percent of DMSO control GFP in assay [1] was 95.5% (inactive). Further, the GFP response vs DMSO in assay [2] was 106% (inactive); in assay [4] it was 124% (inactive). In assay [3], the percent response of DMSO control was 104% (inactive). Also, the GFP response, % of DMSO in [5] is 114% (inactive). The same molecule yielded a double positive events in assay [6] of 62.1%. For the same molecule, the vesicle binding response in assay [6] is 246% (inactive). For the same molecule, the inhibition in assay [7] was -8.78% (inactive); in [10], 70.2% (active); in assay [14], 2% (inactive). In [8], the superoxide response (% of plate) was 104% (inactive). Besides, the aptamer binding inhibition in [9] was -1% (inactive). Also, the response in assay [11] is 2.44% (inactive). The binding (% of control) in [12] was 112% (inactive). In addition, the efflux inhibition (fraction of control) in assay [13] is 0.04 (inactive). Moreover, the differentiation response in assay [15] was -1.05% (inactive).
On to `CC(C)NCC(O)COc1ccc(CC(N)=O)cc1` (centres undefined), for which the percent of DMSO control GFP in assay [1] is 99.2% (inactive). Moreover, the GFP response vs DMSO was 100% (inactive) in [2] and 97.3% (inactive) in assay [4]. The percent response of DMSO control in [3] was 105% (inactive). For the same molecule, in assay [5], the GFP response, % of DMSO was 99.1% (inactive). The double positive events in [6] amounted to 61.8%. The vesicle binding response in assay [6] was 127% (inactive). For the same molecule, the values for the inhibition in [7], in assay [10] and in assay [14] were -2.53% (inactive), -8.74% (inactive) and 6% (inactive), respectively. Further, the superoxide response (% of plate) in assay [8] is 82.7% (inactive). For the same molecule, the aptamer binding inhibition in [9] is 2% (inactive). Besides, in assay [11], the response was 0.46% (inactive). Also, the binding (% of control) in assay [12] was 101% (inactive). Besides, the efflux inhibition (fraction of control) in assay [13] is -0.39 (inactive). In addition, in assay [15], the differentiation response is -2.69% (inactive).
Consider `Oc1c(Cl)cc(Cl)c(Cl)c1Cc1c(O)c(Cl)cc(Cl)c1Cl`, for which the percent of DMSO control GFP in assay [1] is 107% (inactive). The GFP response vs DMSO in [2] was 113% (inactive); in [4] it was 96.8% (inactive). Besides, the percent response of DMSO control in [3] is 108% (inactive). In addition, the GFP response, % of DMSO in [5] was 93.1% (inactive). The double positive events in [6] is 51.2%. In addition, the vesicle binding response in assay [6] is 24.1% (active). Besides, the inhibition in assay [7] was 7.43% (inactive); in assay [14], 8% (inactive). In addition, in [8], the superoxide response (% of plate) was 79.3% (inactive). In assay [9], the aptamer binding inhibition is -1% (inactive). The response in assay [11] is 0.14% (inactive). Further, the binding (% of control) in assay [12] is 105% (inactive). Also, the efflux inhibition (fraction of control) in [13] is 0.19 (inactive). The differentiation response in assay [15] is 0.82% (inactive).
For `O=C(Nc1ccc(Oc2c(F)c(F)c(F)c(F)c2F)cc1)OC1CCN2Cc3ccccc3N=C12` (centres undefined), the percent of DMSO control GFP in [1] is 107% (inactive). Also, the GFP response vs DMSO was 105% (inactive) in [2] and 98.4% (inactive) in [4]. The percent response of DMSO control in assay [3] was 97.9% (inactive). Further, in [5], the GFP response, % of DMSO is 96.4% (inactive). Moreover, the double positive events in assay [6] is 53.8%. Besides, the vesicle binding response in assay [6] was 123% (inactive). Besides, the results for the inhibition in assay [7] and in assay [14] were -184% (inactive) and 1% (inactive), respectively. For the same molecule, the superoxide response (% of plate) in assay [8] was 85.7% (inactive). Further, in assay [9], the aptamer binding inhibition is 0% (inactive). Moreover, the response in [11] is -2.8% (inactive). Also, in assay [12], the binding (% of control) was 98.8% (inactive). The efflux inhibition (fraction of control) in [13] was 1.47 (active). Moreover, the differentiation response in assay [15] is 70.8% (active).
